# High-throughput results (PubChem)
# HP1b chromo inh – HTS for Inhibitors of HP1-beta Chromodomain Interactions with Methylated Histone Tails. Chromobox protein homolog 1 (Homo sapiens), P83916. AlphaScreen HP1-beta / biotin-H3K9me3 peptide binding. Potency, µM (highest dose often 114 µM), most hits filed as inhibitors. 390,000 tested, 0.56% active. AID 540317, 2011; note: nearly all actives have a fitted effect of over 70% in size
#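 HP1-beta protein (50 nM final) preincubated 30 min at room temperature with biotinylated H3(1-18)K9me3 peptide (50 nM) in PBS pH 7.4, 0.01% Tween-20, then compound added for 30 min. AlphaScreen streptavidin donor/nickel chelate acceptor beads (10 ug/mL final), 30 min dark, luminescence read.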
# BAZ2B inh – qHTS Assay for Inhibitors of BAZ2B | Bromodomain adjacent to zinc finger domain protein 2B (Homo sapiens), Q9UIF8 | AlphaScreen BAZ2B-H3K14Ac peptide displacement | Potency, µM (top dose mostly 114 µM), most hits filed as inhibitors | 360,000 tested, 4.4% active | AID 504333, 2011; note: nearly all actives have a fitted effect of over 60% in size
#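 Protein-peptide AlphaScreen: BAZ2B 50 nM, b-H3K14Ac 50 nM, 1x PBS pH 7.4 + 0.01% Tween-20. Preincubation 30 min RT; cpd 30 min RT (top 110 uM); beads 20 min RT, light-protected.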
# JMJD2A Tudor inh – qHTS Assay for Inhibitors of JMJD2A-Tudor Domain; Lysine-specific demethylase 4A (Homo sapiens), O75164; AlphaScreen JMJD2A-Tudor / H3K4me3 peptide binding; Potency, µM (top dose mostly 114 µM), usual class: inhibitors; 390,000 tested, 4.4% active; note: nearly all actives have a fitted effect of over 50% in size
# G9a block – qHTS Assay for Inhibitors of Histone Lysine Methyltransferase G9a. Histone-lysine N-methyltransferase EHMT2 (Homo sapiens), Q96KQ7. G9a H3K9 monomethylation, AlphaScreen, 2 h. Potency, µM (doses to about 102 µM), actives largely listed as inhibitors. 350,000 tested, 8.8% active. AID 504332, 2011; note: nearly all actives have a fitted effect of over 75% in size
#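 Step 1: enzyme (final 20 nM) with compound, 15 min RT. Step 2: substrate peptide 500 nM and SAM 20 uM, 2 h RT. Step 3: anti-H3K9me1 antibody and AlphaScreen beads, 10 min, then plate read.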
# GLS inh – qHTS for Inhibitors of Glutaminase (GLS). Potency, µM (titrated, usually from 45.5 µM), actives largely listed as inhibitors. AID 624170, 2012. 410,000 tested, 0.21% active. GLS enzymatic activity, qHTS titration. Glutaminase kidney isoform, mitochondrial (Homo sapiens), O94925
# Target sequence (O94925 whole entry, looked up, canonical isoform): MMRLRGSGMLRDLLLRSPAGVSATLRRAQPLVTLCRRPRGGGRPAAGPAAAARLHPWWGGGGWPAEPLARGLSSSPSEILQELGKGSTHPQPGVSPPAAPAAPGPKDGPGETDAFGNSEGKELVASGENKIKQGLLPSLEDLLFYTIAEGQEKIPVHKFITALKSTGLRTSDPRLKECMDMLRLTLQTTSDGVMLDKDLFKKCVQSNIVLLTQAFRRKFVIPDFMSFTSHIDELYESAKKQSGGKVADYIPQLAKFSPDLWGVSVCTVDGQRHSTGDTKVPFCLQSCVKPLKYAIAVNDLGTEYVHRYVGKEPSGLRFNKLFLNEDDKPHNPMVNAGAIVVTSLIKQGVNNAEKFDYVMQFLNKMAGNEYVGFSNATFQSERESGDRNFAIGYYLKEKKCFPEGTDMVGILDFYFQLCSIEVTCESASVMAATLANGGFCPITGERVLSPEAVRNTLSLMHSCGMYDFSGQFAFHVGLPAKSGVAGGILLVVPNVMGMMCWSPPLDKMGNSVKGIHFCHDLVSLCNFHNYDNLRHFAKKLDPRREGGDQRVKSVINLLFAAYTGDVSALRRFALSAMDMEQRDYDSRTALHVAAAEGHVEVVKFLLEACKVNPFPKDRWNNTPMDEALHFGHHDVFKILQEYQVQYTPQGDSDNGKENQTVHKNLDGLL
#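 Compounds were pin-transferred onto hKGA, after which L-glutamine (1 mM solution) and a detection mix of glutamate oxidase, HRP and Amplex Red were added. Initial and 30 min RT fluorescence reads were collected.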
# Numbers stand for hits; . = inactive; ? = inconclusive; / = no result shown; [ ] = dose if it differs, or a comment. Only some compounds are listed: those with a hit (about 10% of all), similar ones and a draw of the others. Calls come from the whole dose curve; as a rule, active = well fitted curve in the direction sought with a large enough effect; inconclusive = small, poorly fitted or top-dose-only effect, or another doubt; inactive = no such curve, though single readings can be large; an effect the other way counts as inactive or inconclusive.
SMILES,HP1b chromo inh,BAZ2B inh,JMJD2A Tudor inh,G9a block,GLS inh
Cc1ccc(-n2c(Cc3cccs3)nnc2SCC(=O)Nc2ccc(S(N)(=O)=O)cc2)cc1,.,.,.,45µM,.
COC(=O)C1(CC2CC(c3ccc(Cl)cc3)=NO2)CCN(C(=O)OC(C)(C)C)CC1 (configuration not stated),.,.,.,.[2.33 µM],.
CCN1C(=O)C(=O)N(CC(=O)N2CCC(C)Sc3ccccc32)C1=O (configuration not stated),.,.,.,.,.
COc1ccc(-c2nnc3ccc(SC(C(C)=O)C(C)=O)nn23)cc1OC,.,/,20µM,2.2µM,.
CCN(CC)c1ccc(NC(=O)CSc2nnc(N)s2)cc1C,.,.,.,56µM,.
COc1cc(C2Nc3cc(Cl)c(S(N)(=O)=O)cc3S(=O)(=O)N2)cc(OC)c1OC (configuration not stated),.,.,.,.,.
Cc1ccc(S(=O)(=O)NC(=O)c2cc(C)n(CC(c3ccccc3)N(C)C)c2C)cc1 (configuration not stated),.,.,.,?,.
CCN(CC)S(=O)(=O)c1cc(C(=O)Nc2ccccc2[N+](=O)[O-])ccc1Cl,?,?,?,28µM,.
O=[N+]([O-])c1ccc(CC(Cl)c2ccccn2)cc1 (configuration not stated),.,/,.,/,.
CCc1nnc(NC(=O)CSc2ccc(-c3ccc(F)cc3)nn2)s1,/,.,/,44.7µM,/
O=C(CC1C(=O)NCCN1Cc1ccccc1)NCCN1CCCCC1=O (configuration not stated),.,.,.,/,.
CC(Oc1ccccc1)C(=O)Nc1ccc(S(=O)(=O)Nc2nccs2)cc1 (configuration not stated),.,.,.,?,.
CC(C)c1nnc(SCC(=O)NCCC2=CCCCC2)n1N,?,.,.,8.91µM,.
CCOc1ccccc1NC(=O)CSc1nccn1-c1ccccc1,.,50µM,.,?,.
Cc1cc(NC(=O)COC(=O)CCS(=O)(=O)c2cc(Cl)ccc2Cl)no1,.,.,.,.,.
COC(=O)C1=C(C)N(Cc2ccccc2)C(=NCCc2c[nH]c3ccccc23)N[C@H]1c1cccc(C(F)(F)F)c1,.,?,56.2µM,.[12.7 µM],.
CCOc1cccc2sc(N(CCN(CC)CC)C(=O)c3ccc(S(=O)(=O)N4CCCC4)cc3)nc12,.,.,.,.,.
O=C(NC1CCC(O)CC1)c1ccc(-c2ccc(Cl)cc2)o1 (configuration not stated),.,.,.,?,.
O=C1c2cc(Br)ccc2N(Cc2ccc(Br)cc2)S(=O)(=O)C1c1cc(Cl)c(Cl)cc1[N+](=O)[O-] (configuration not stated),?,/,35µM,/,.
CN(C)C(=O)/N=N/C(=O)N(C)C,/,/,/,2.7µM,/
CSc1ccccc1C(=O)NC1CCCCC1,.,.,.,.,.
CCOCCCNC(=O)C1CCC(CNS(=O)(=O)c2ccc(OC)cc2)CC1 (configuration not stated),.,.,.,.,.
CCn1cc(C(=O)O)c(=O)c2cc(F)c(N3CCN(C(=S)NC(=O)c4cccc(F)c4)CC3)cc21,.,.,.,/,.
CC1CN(C(=S)NC(=O)c2cccc([N+](=O)[O-])c2)CC(C)O1 (configuration not stated),.,.,?,14.1µM,.
Cc1cc(Cl)c(OCCCCN2CCOCC2)c(Br)c1,?,50µM,3.5µM,?,.
SMILES,HP1b chromo inh,BAZ2B inh,JMJD2A Tudor inh,G9a block,GLS inh
Cc1ccc(/C=C/C(=O)c2cc(Br)ccc2OC(=O)c2ccco2)cc1,.,.,.[11.4 µM],.,.
CCc1c(C)sc(NC(=O)Cc2ccccc2C)c1C(=O)N1CCOCC1,?,.,.,35µM,.
N#Cc1nc(-c2ccc(OCc3ccc(Cl)cc3)cc2)oc1N1CCCCCC1,.,/,.,/,/
CCOc1ccc(-n2c(CCC(=O)O)ccc2-c2ccc(Br)cc2)cc1,?,40µM,?,10µM,.
COc1ccc(N2CCN(C3CCCN(S(=O)(=O)c4ccccc4)C3)CC2)cc1 (configuration not stated),?,70.8µM,?,/,.
O=C(C1Cc2ccccc2CN1C(=O)c1ccccc1)N1CCN(c2ccccc2)CC1 (configuration not stated),.,71µM,?,/,.
O=C(COC(=O)c1cncc(Br)c1)NCc1ccccc1Cl,.,/,.,?,.
Cc1csc(NC(=O)CSc2sc3c(O)cc(=O)[nH]c3c2C#N)n1,.,?,.,50µM,.
Nc1ccc(/C=C/C(=O)c2ccco2)cc1,.,.,.,.,.
COc1ccc(Br)cc1CN(C)C(C)C(=O)Nc1cccc(C(C)=O)c1 (configuration not stated),.,.,.,.[12.7 µM],.
CCOC(=O)C1=C(COC(=O)CCOc2ccc(OC)cc2)NC(=O)NC1C (configuration not stated),.,.,.,.[2.33 µM],.
O=C(NCc1cccnc1)c1ccc(Cl)c(S(=O)(=O)N2CCCCCC2)c1,.,.,25µM,.,.
CCOC(=O)c1c(NC(=O)/C=C/c2ccc(OC)c(OC)c2)sc(C(C)=O)c1C,.,.,.,?,.
Oc1c(N=Nc2ccc(F)cc2)ccc2ccccc12,3.16µM,1.41µM,2.51µM,2.51µM,.
O=C(c1cc(-c2ccc(Cl)cc2)n[nH]1)N1CCN(S(=O)(=O)c2ccc(Br)s2)CC1,.,.,.,.,.
O=C(O)CSc1ncnc2c1sc1nc(-c3ccccc3)c3c(c12)CCC3,.,50µM,50µM,40µM,?
O=C1/C(=C/c2c[nH]c3ccccc23)CCC/C1=C\c1c[nH]c2ccccc12,.,?,.,?,.
COC(=O)c1ccc(N2C(=O)CC(N(C)CCc3ccc(OC)c(OC)c3)C2=O)cc1 (configuration not stated),.,.,.,35µM,.
N#Cc1ccc(/C=C/C(=O)c2ccco2)cc1,.,.,.,14µM,.
Cc1ccc(OCC(=O)Nc2ccc(N3CCCC3)cc2)cc1C,?,28µM,32µM,11µM,.
Cc1ccsc1/C=N/n1c(-c2ccncc2)n[nH]c1=S,.,.,3.2µM,1.1µM,.
COc1cccc(CNc2ccc(S(=O)(=O)Nc3nccs3)cc2)c1O,.,.,.,.,.
COc1ccc(C2=NN(C(=O)CSc3nnc(-c4ccccc4F)o3)C(c3ccco3)C2)cc1 (configuration not stated),.,.,.,45µM,.
O=C(O)CN1C(=O)/C(=C\c2cc([N+](=O)[O-])ccc2OCc2ccccc2Cl)SC1=S,?,50.1µM,50.1µM,35.5µM,?
O=C(CSc1ncn[nH]1)NCc1ccccc1,.,.,.,.,.
CCCOc1ccccc1/C=C1/C(=O)ON=C1C,.,.,.,.,.
Cc1cc(C)c2nc(N(CCN(C)C)C(=O)c3ccc(S(=O)(=O)N(C)CC4CCCO4)cc3)sc2c1 (configuration not stated),.,?,?,79µM,.
